Data taken from PubChem BioAssay (EPA / NIEHS).
Inconclusive results are not listed. The source made the active and inactive calls. How the source made its calls, unless noted: active means hit-call score of the fitted dose curve at least 0.9, where 1 is the maximum; inactive means score below 0.9.

Tests used:
[1] = molecular target: human Retinoic Acid Receptor gamma (RARg), RARG (gene 5916) (UniProt P13631); experiment: ATG_RARg_TRANS: Attagene TRANS-FACTORIAL HepG2 Assay for human Retinoic Acid Receptor gamma (RARg) (AID 2283009; active means hit-call score of the fitted dose curve at least 0.9, where 1 is the maximum)
Chain of human Retinoic Acid Receptor gamma (RARg), RARG (gene 5916) (P13631 whole entry, looked up, the tested form may be a part): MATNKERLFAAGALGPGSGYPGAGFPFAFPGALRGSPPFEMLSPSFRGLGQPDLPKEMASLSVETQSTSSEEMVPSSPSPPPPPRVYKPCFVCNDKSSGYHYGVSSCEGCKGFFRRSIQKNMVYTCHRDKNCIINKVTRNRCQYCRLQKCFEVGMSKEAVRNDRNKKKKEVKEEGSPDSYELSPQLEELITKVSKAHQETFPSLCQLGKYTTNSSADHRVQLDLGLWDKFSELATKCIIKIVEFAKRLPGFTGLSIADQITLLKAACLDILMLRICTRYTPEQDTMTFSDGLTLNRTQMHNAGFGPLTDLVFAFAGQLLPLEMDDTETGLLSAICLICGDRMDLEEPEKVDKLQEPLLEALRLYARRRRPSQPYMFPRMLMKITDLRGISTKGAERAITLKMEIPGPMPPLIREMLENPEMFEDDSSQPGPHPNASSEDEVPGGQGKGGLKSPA
In short: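 Readout: reporter transcript levels via RT-PCR, 6-FAM primer-extension labelling, HpaI digestion and capillary electrophoresis. Cells: HepG2 carrying transfected RARg-GAL4 chimera plus UAS reporter set. Dosing 24 h; DMSO negative control.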

[2] = molecular target: Retinoic acid receptor RXR-alpha (Homo sapiens) (UniProt P19793); experiment: ATG_RXRa_TRANS: Attagene TRANS-FACTORIAL HepG2 Assay for human Retinoid X Receptor alpha (RXRa) (AID 2283012; active means hit-call score of the fitted dose curve at least 0.9, where 1 is the maximum)
Chain of Retinoic acid receptor RXR-alpha (Homo sapiens) (P19793 whole entry, looked up, the tested form may be a part): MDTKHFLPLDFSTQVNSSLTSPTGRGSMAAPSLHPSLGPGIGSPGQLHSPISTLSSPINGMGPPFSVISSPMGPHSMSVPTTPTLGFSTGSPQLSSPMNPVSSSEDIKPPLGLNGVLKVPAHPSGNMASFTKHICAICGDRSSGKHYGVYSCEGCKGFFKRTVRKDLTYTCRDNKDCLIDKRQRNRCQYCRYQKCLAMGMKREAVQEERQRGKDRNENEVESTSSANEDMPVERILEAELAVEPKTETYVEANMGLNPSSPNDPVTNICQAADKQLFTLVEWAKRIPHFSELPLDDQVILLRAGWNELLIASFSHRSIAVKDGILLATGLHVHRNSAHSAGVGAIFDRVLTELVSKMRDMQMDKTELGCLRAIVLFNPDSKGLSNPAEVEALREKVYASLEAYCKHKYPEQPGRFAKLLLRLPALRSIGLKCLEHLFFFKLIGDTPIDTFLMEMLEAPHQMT
In short: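 Read-out: fluorescent reporter-transcript fragments quantified by capillary electrophoresis after RT-PCR. Transiently transfected HepG2 cells carrying GAL4-UAS reporters and NR-GAL4 chimeras were exposed to chemical for 24 h; activity scored as increase over DMSO.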

[3] = molecular target: human Retinoid X Receptor beta (RXRb), RXRB (gene 6257) (UniProt P28702); experiment: ATG_RXRb_TRANS: Attagene TRANS-FACTORIAL HepG2 Assay for human Retinoid X Receptor beta (RXRb) (AID 2283013; active means hit-call score of the fitted dose curve at least 0.9, where 1 is the maximum)
Chain of human Retinoid X Receptor beta (RXRb), RXRB (gene 6257) (P28702 whole entry, looked up, the tested form may be a part): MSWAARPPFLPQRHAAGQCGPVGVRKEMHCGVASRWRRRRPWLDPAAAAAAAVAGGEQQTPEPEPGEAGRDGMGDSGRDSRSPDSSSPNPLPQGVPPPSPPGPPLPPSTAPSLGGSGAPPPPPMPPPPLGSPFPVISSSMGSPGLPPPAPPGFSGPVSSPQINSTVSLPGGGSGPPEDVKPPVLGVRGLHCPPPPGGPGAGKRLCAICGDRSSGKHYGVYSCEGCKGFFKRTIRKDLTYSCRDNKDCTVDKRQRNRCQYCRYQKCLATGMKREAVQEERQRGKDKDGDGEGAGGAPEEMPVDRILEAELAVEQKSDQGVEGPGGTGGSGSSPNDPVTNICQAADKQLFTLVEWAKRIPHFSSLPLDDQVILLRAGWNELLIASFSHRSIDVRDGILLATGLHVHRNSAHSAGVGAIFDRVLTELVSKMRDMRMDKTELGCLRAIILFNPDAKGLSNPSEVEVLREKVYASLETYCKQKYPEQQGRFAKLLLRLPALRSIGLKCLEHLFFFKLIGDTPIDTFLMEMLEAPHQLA
In short: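 Read-out: reporter mRNA induction via RT-PCR plus capillary electrophoresis fluorescence, analysed as signal increase relative to DMSO. Cells were human HepG2, transiently transfected with GAL4-UAS reporter constructs and chimeric receptor-Gal4 fusions, dosed for 24 h.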

[4] = molecular target: human Thyroid Receptor alpha (THRa1), THRA (gene 7067) (UniProt P10827); experiment: ATG_THRa1_TRANS: Attagene TRANS-FACTORIAL HepG2 Assay for human Thyroid Receptor alpha (THRa1) (AID 2283014; active means hit-call score of the fitted dose curve at least 0.9, where 1 is the maximum)
Chain of human Thyroid Receptor alpha (THRa1), THRA (gene 7067) (P10827 whole entry, looked up, the tested form may be a part): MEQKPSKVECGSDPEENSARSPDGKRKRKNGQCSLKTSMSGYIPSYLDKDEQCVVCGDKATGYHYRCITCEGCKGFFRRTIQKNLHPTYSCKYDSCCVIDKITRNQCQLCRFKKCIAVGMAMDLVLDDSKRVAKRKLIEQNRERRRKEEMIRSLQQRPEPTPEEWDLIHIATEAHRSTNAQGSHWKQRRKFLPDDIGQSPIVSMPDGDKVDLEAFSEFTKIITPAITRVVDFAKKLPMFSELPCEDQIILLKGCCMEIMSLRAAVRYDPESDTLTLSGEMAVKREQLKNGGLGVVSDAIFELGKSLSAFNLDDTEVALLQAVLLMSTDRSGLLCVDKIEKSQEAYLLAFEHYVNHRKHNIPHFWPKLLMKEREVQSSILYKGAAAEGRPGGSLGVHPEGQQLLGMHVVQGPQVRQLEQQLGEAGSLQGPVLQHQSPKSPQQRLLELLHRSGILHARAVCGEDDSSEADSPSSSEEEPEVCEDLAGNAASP
In short: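 HepG2 cells transiently transfected with multiplexed GAL4-UAS reporter units for exogenous chimeric THRa1-Gal4; reporter mRNA measured 24 h after dosing by RT-PCR, 6-FAM labelling, HpaI digestion and capillary electrophoresis. Gain-of-signal fitted versus DMSO baseline.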

[5] = read-out: Monocyte Chemoattractant Protein-1 (MCP1), CCL2 (gene 6347); experiment: BSK_3C_MCP1: BioMAP Diversity Plus: 3C Assay for Monocyte Chemoattractant Protein-1 (MCP1) Biomarker Activity (AID 2283017); details: primary human endothelial cells (HUVEC); actives raise or lower the signal
In short: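 Primary human umbilical vein endothelial cells (3C system) were exposed to test chemical for 24 h, after which MCP-1 was quantified by ELISA. Activity was fitted bidirectionally against DMSO as negative control and baseline.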

[6] = read-out: Monocyte Chemoattractant Protein-1 (MCP1), CCL2 (gene 6347); experiment: BSK_4H_MCP1: BioMAP Diversity Plus: 4H Assay for Monocyte Chemoattractant Protein-1 (MCP1) Biomarker Activity (AID 2283018); details: primary human endothelial cells (HUVEC); actives raise or lower the signal
In short: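 HUVEC primary cells, 24 h post-dose, MCP-1 by ELISA. Gain or loss of signal fitted bidirectionally vs DMSO baseline. Cytotoxicity: SRB stain (0.1% after 10% TCA fixation), read 560 nm, parallel cultures.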

[7] = read-out: Human Leukocyte Antigen - DR isotype (HLADR), HLA-DRA (gene 3122); experiment: BSK_3C_HLADR: BioMAP Diversity Plus: 3C Assay for Human Leukocyte Antigen - DR isotype (HLADR) Biomarker Activity (AID 2283019); details: primary human endothelial cells (HUVEC); actives raise or lower the signal
In short: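 Primary human umbilical vein endothelial cells (3C system) were dosed with compound and cell-surface HLA-DR was quantified by ELISA at 24 h. Activity was fitted bidirectionally against DMSO as negative control and baseline.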

[8] = read-out: Monokine induced gamma interferon (MIG), CXCL9 (gene 4283); experiment: BSK_3C_MIG: BioMAP Diversity Plus: 3C Assay for Monokine induced gamma interferon (MIG) Biomarker Activity (AID 2283021); details: primary human endothelial cells (HUVEC); actives raise or lower the signal;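 on AC50: MIG protein level measured by immunoassay in the treated endothelial cultures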
In short: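 HUVEC, 3C system; 24 h chemical exposure; MIG by ELISA; bidirectional fit vs DMSO baseline.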

[9] = BSK_3C_SRB: Viability Assessment in the BioMAP Diversity Plus: 3C Assay (AID 2283023); details: primary human endothelial cells (HUVEC);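 further: fitted both ways against DMSO so a hit may be signal rise or drop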
In short: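 Primary human umbilical vein endothelial cells in the 3C system were read 24 h after compound dosing. Total protein was stained with 0.1% sulforhodamine B after 10% TCA fixation and read at 560 nm, with bidirectional fitting against DMSO as baseline.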

[10] = read-out: Matrix Metallopeptidase 1 (MMP1), MMP1 (gene 4312); experiment: BSK_BE3C_MMP1: BioMAP Diversity Plus: BE3C Assay for Matrix Metallopeptidase 1 (MMP1) Biomarker Activity (AID 2283024); details: primary human bronchial epithelial cells; actives raise or lower the signal
In short: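 ELISA read-out of MMP1 in human lung bronchial epithelial primary cultures, 24 h post-dose; bidirectional curve fit vs DMSO baseline, gain or loss of signal scored.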

[11] = BSK_3C_Vis: BioMAP Diversity Plus: 3C Assay for Morphology Visualization (AID 2283025); details: primary human endothelial cells (HUVEC);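 further: fitted both ways so gain or loss versus DMSO counts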;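 on AC50: light microscopy image of cell morphology used as background control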
In short: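 HUVEC, 3C system; light microscopy of morphology at 24 h post-dose. Bidirectional fit vs DMSO baseline. Secondary readout, background-control function.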

[12] = read-out: Pselectin, SELP (gene 6403); experiment: BSK_4H_Pselectin: BioMAP Diversity Plus: 4H Assay for Pselectin Biomarker Activity (AID 2283026); details: primary human endothelial cells (HUVEC); actives raise or lower the signal
In short: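 HUVEC, 24 h chemical exposure; P-selectin read by ELISA. Bidirectional curve fit vs DMSO baseline; gain or loss of signal scored.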

[13] = BSK_4H_SRB: Viability Assessment in the BioMAP Diversity Plus: 4H Assay (AID 2283027); details: primary human endothelial cells (HUVEC);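 further: cells exposed to compound for 24 h before staining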;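 on AC50: curves fitted both ways versus DMSO so AC50 may be loss or gain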
In short: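 Cytotoxicity readout: sulforhodamine B (0.1%) staining of total protein after 10% TCA fixation, measured at 560 nm in human umbilical vein endothelium at 24 h. DMSO set the baseline; fitting was bidirectional.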

[14] = BSK_BE3C_SRB: Viability Assessment in the BioMAP Diversity Plus: BE3C Assay (AID 2283028); details: primary human bronchial epithelial cells;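 on AC50: fitted both ways so AC50 may mark signal gain or loss versus DMSO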
In short: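 Human primary bronchial epithelial cells were exposed to test chemicals for 24 h. Total protein in parallel cultures was then measured by staining with 0.1% sulforhodamine B after 10% TCA fixation, with absorbance read at 560 nm. Activity was fitted bidirectionally against DMSO.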

[15] = read-out: Thrombomodulin, THBD (gene 7056); experiment: BSK_3C_Thrombomodulin: BioMAP Diversity Plus: 3C Assay for Thrombomodulin Biomarker Activity (AID 2283029); details: primary human endothelial cells (HUVEC); actives raise or lower the signal
In short: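 HUVEC, 3C conditions; compound 24 h; thrombomodulin by ELISA; bidirectional curve fit vs DMSO baseline; parallel SRB total-protein staining for cytotoxicity.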

[16] = molecular target: human Vitamin D Receptor (VDR), VDR (gene 7421) (UniProt P11473); experiment: ATG_VDR_TRANS: Attagene TRANS-FACTORIAL HepG2 Assay for human Vitamin D Receptor (VDR) (AID 2283022; active means hit-call score of the fitted dose curve at least 0.9, where 1 is the maximum)
Chain of human Vitamin D Receptor (VDR), VDR (gene 7421) (P11473 whole entry, looked up, the tested form may be a part): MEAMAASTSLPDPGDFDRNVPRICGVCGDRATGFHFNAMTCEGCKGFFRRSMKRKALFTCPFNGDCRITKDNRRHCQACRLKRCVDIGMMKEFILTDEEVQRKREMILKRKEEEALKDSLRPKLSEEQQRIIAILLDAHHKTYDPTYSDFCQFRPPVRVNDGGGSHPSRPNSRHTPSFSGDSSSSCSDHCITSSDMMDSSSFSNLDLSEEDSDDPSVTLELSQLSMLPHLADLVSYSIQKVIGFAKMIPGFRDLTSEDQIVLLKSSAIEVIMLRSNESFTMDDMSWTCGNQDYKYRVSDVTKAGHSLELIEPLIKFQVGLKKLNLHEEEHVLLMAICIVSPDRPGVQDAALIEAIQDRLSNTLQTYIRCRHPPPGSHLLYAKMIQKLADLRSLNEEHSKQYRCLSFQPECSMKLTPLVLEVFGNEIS
In short: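 HepG2 cells were transiently transfected with multiple GAL4-UAS reporter units, so signal reflects exogenous chimeric receptor-Gal4 activity. After 24 h compound exposure, reporter mRNA was measured by RT-PCR, fluorescent labelling and capillary electrophoresis, fitted for gain of signal versus DMSO.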

[17] = molecular target: human RAR-related Orphan Receptor gamma (RORg), RORC (gene 6097) (UniProt P51449); experiment: ATG_RORg_TRANS: Attagene TRANS-FACTORIAL HepG2 Assay for human RAR-related Orphan Receptor gamma (RORg) (AID 2283011; active means hit-call score of the fitted dose curve at least 0.9, where 1 is the maximum)
Chain of human RAR-related Orphan Receptor gamma (RORg), RORC (gene 6097) (P51449 whole entry, looked up, the tested form may be a part): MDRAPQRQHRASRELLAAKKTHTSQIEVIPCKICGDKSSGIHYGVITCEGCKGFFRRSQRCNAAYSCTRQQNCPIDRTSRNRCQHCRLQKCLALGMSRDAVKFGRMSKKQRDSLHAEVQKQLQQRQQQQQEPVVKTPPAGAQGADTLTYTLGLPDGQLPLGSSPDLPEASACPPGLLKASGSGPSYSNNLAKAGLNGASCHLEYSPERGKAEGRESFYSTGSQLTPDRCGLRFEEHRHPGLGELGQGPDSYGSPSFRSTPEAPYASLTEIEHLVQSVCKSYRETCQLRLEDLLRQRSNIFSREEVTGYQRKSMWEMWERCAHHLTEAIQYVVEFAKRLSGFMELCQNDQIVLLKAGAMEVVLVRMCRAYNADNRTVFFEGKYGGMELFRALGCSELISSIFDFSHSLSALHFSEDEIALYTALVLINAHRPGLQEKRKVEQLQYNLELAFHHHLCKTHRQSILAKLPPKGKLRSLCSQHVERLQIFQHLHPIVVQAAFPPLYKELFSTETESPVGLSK
In short: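 Readout: reporter transcript induction (RT-PCR, fluorescent primer extension, capillary electrophoresis) after 24 h compound exposure of transiently transfected HepG2 cells carrying a RORg-Gal4 chimera and GAL4-UAS reporters; DMSO served as baseline, with increasing signal fitted.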

[18] = read-out: E-selectin (Homo sapiens) (UniProt P16581); experiment: BSK_3C_Eselectin: BioMAP Diversity Plus: 3C Assay for Eselectin Biomarker Activity (AID 2283015); details: primary human endothelial cells (HUVEC); actives raise or lower the signal
In short: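 Primary human umbilical vein endothelial cells (3C system) were dosed with chemical and cell-surface E-selectin measured by ELISA 24 h later. Bidirectional curve fitting used DMSO as negative control and baseline.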

[19] = read-out: Interleukin-8 (IL8), CXCL8 (gene 3576); experiment: BSK_3C_IL8: BioMAP Diversity Plus: 3C Assay for Interleukin-8 (IL8) Biomarker Activity (AID 2283020); details: primary human endothelial cells (HUVEC); actives raise or lower the signal
In short: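 HUVEC, 3C stimulation; 24 h compound exposure; IL-8 read by ELISA; gain or loss of signal fitted relative to DMSO control.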

[20] = read-out: Interleukin-1 alpha (IL1a), IL1A (gene 3552); experiment: BSK_BE3C_IL1a: BioMAP Diversity Plus: BE3C Assay for Interleukin-1 alpha (IL1a) Biomarker Activity (AID 2283016); details: primary human bronchial epithelial cells; actives raise or lower the signal
In short: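 ELISA read-out of IL-1a from human lung bronchial epithelial primary cells, 24 h post-dose. Gain or loss of signal fitted relative to DMSO negative control.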

Measured: AC50

Chain of E-selectin (Homo sapiens) (P16581 whole entry, looked up): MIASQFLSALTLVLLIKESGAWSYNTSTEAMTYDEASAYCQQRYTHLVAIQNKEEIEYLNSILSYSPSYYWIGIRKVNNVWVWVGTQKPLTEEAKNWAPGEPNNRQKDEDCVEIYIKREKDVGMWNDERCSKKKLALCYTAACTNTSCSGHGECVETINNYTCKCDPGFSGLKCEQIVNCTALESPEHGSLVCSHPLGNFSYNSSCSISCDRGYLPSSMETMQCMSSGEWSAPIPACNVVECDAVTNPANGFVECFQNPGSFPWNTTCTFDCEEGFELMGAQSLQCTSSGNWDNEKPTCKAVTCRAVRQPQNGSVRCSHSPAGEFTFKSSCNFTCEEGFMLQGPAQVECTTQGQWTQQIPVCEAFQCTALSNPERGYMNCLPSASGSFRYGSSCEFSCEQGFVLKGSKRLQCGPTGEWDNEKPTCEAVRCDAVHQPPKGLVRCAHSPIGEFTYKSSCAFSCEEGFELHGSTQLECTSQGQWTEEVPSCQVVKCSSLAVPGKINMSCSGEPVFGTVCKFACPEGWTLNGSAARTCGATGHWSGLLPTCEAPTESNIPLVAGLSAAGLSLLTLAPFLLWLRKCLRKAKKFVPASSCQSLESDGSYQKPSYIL

CON=C(C(=O)OC)c1ccccc1CON=C(C)c1cccc(C(F)(F)F)c1
active: [5] 3.3 µM | [6] 2.81 µM | [7] 2.82 µM | [9] 10.4 µM | [13] 5.67 µM | [15] 3.92 µM
not listed: [16] | [17] | [18] | [19] | [20]
inactive: all other assays above

COP(=O)(OC)C(O)C(Cl)(Cl)Cl (stereo not drawn)
active: [11] 9.8 µM
not listed: [17] | [18] | [19] | [20]
inactive: all other assays above

CC(C1CC1)C(O)(Cn1cncn1)c1ccc(Cl)cc1 (stereo not drawn)
not listed: [4] | [16] | [20]
inactive: all other assays above

CCc1cccc(CC)c1N(COC)C(=O)CCl
active: [5] 14.4 µM | [6] 22 µM | [7] 20 µM | [9] 20 µM | [11] 39 µM | [12] 14.9 µM | [13] 14.8 µM
not listed: [3] | [16] | [17] | [18] | [19]
inactive: all other assays above

CC(=NC#N)N(C)Cc1ccc(Cl)nc1
active: [13] 7.17 µM
not listed: [4] | [17] | [18] | [19] | [20]
inactive: all other assays above

CCOP(=S)(OCC)Oc1ccc2c(C)c(Cl)c(=O)oc2c1
active: [14] 20 µM | [15] 6.69 µM
not listed: [3] | [16] | [17] | [20]
inactive: all other assays above

COP(=O)(OC)OC(Br)C(Cl)(Cl)Br (stereo not drawn)
active: [18] 30.1 µM | [5] 35.6 µM | [6] 30.1 µM | [7] 14.9 µM | [19] 34.9 µM | [8] 35.2 µM | [9] 28.8 µM | [11] 16.3 µM | [12] 13.2 µM | [13] 29 µM | [14] 25 µM
inactive: [1] | [10] | [15]
